From publication PMC5540273 (PLoS ONE, 2017)
Values joined by “and” are separate entries in the source; they are usually repeats but may differ in a detail not shown here. Equal values may be shown once. Read-outs that look alike come from different tables or passages of the source.

Assays:
SBK1 = details: concentration: 1 μM, replicates: in singlicate, n = 1
SGK2 = details: concentration: 1 μM, replicates: in singlicate, n = 1
SGK3 = details: concentration: 1 μM, replicates: in singlicate, n = 1
SGK = details: concentration: 1 μM, replicates: in singlicate, n = 1
SIK2 = details: concentration: 1 μM, replicates: in singlicate, n = 1
SIK = details: concentration: 1 μM, replicates: in singlicate, n = 1
SLK = details: concentration: 1 μM, replicates: in singlicate, n = 1
SNARK = tested on: T1, SNARK; details: concentration: 1 μM, replicates: in singlicate, n = 1
T1 construct: gene NUAK2

SNRK = details: concentration: 1 μM, replicates: in singlicate; n = 1
SRC = details: concentration: 1 μM, replicates: in singlicate, n = 1
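Also: KINOMEscan kinase panel screen.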

SMILES: COc1ccc(-c2nc3n(c2-c2ccncc2)CCC3)cc1 [SKF-104493]
- %Inh (SBK1; 1 µM): 27% and 8%
- %Inh (SGK2; 1 µM): 16% and 0%
- %Inh (SGK3; 1 µM): 13% and 2%
- %Inh (SGK; 1 µM): 7% and 0%
- %Inh (SIK2; 1 µM): 0% and 2%
- %Inh (SIK; 1 µM): 0% and 5%
- %Inh (SLK; 1 µM): 20% and 36%
- %Inh (SNARK; 1 µM): 7% and 2%
- %Inh (SNRK): 0%
- %Inh (SRC; 1 µM): 18% and 0%

SMILES: C[C@@H]1CCN(C(=O)CO)C[C@@H]1N(C)c1ncnc2[nH]ccc12
- %Inh (SBK1): 0%
- %Inh (SGK2): 0%
- %Inh (SGK3): 1%
- %Inh (SGK): 0%
- %Inh (SIK2): 0%
- %Inh (SIK): 10%
- %Inh (SLK): 0%
- %Inh (SNARK): 10%
- %Inh (SNRK): 3%
- %Inh (SRC): 6%

SMILES: CNc1nccc(-c2c(-c3ccc(F)cc3)ncn2C2CCN(C)CC2)n1 [SB-222903]
- %Inh (SBK1): 0%
- %Inh (SGK2): 0%
- %Inh (SGK3): 0%
- %Inh (SGK): 0%
- %Inh (SIK2): 17%
- %Inh (SIK): 0%
- %Inh (SLK): 0%
- %Inh (SNARK): 0%
- %Inh (SNRK): 0%
- %Inh (SRC): 0%

SMILES: COc1ccc(Nc2nccc(N3CCC(NC(=O)c4cccc(NC(C)=O)c4)C3)n2)cc1 (centres unmarked) [GSK1379732]
- %Inh (SBK1): 21%
- %Inh (SGK2): 3%
- %Inh (SGK3): 3%
- %Inh (SGK): 15%
- %Inh (SIK2): 0%
- %Inh (SIK): 0%
- %Inh (SLK): 6%
- %Inh (SNARK): 3%
- %Inh (SNRK): 0%
- %Inh (SRC): 0%

SMILES: Clc1ccc(-c2cc(-c3c[nH]nc3-c3ccccn3)ccn2)cc1 [GW681251]
- %Inh (SBK1): 4%
- %Inh (SGK2): 0%
- %Inh (SGK3): 6%
- %Inh (SGK): 0%
- %Inh (SIK2): 0%
- %Inh (SIK): 0%
- %Inh (SLK): 10%
- %Inh (SNARK): 0%
- %Inh (SNRK): 0%
- %Inh (SRC): 0%

SMILES: Cl.Fc1ccccc1COc1ccc(Nc2ncnc3ccc(-c4nnc(C(F)(F)F)o4)cc23)cc1Cl [GW424170]
- %Inh (SBK1): 0%
- %Inh (SGK2): 0%
- %Inh (SGK3): 0%
- %Inh (SGK): 0%
- %Inh (SIK2): 0%
- %Inh (SIK): 1%
- %Inh (SLK): 20%
- %Inh (SNARK): 0%
- %Inh (SNRK): 0%
- %Inh (SRC): 0%

SMILES: Nc1n[nH]c2nnc(-c3ccccc3)cc12 [SB-517389]
- %Inh (SBK1): 10%
- %Inh (SGK2): 0%
- %Inh (SGK3): 19%
- %Inh (SGK): 0%
- %Inh (SIK2): 0%
- %Inh (SIK): 0%
- %Inh (SLK): 0%
- %Inh (SNARK): 0%
- %Inh (SNRK): 2%
- %Inh (SRC): 0%

SMILES: C[C@H]1CC[C@@H](C(=O)Nc2ccccc2)CN1c1cc(-c2ccc3c(N)n[nH]c3c2)nc(N)n1 [GSK2283293]
- %Inh (SBK1): 9%
- %Inh (SGK2): 0%
- %Inh (SGK3): 7%
- %Inh (SGK): 0%
- %Inh (SIK2): 0%
- %Inh (SIK): 0%
- %Inh (SLK): 0%
- %Inh (SNARK): 7%
- %Inh (SNRK): 0%
- %Inh (SRC): 0%

SMILES: Fc1cccc(COc2ccc(Nc3ncnc4nn5ccccc5c34)cc2Cl)c1 [GW689066]
- %Inh (SBK1): 2%
- %Inh (SGK2): 0%
- %Inh (SGK3): 0%
- %Inh (SGK): 0%
- %Inh (SIK2): 0%
- %Inh (SIK): 0%
- %Inh (SLK): 2%
- %Inh (SNARK): 0%
- %Inh (SNRK): 0%
- %Inh (SRC): 0%

SMILES: CC(C)(C)c1ccc(-n2cnc3c(N)ncnc32)cc1 [SKF-97263]
- %Inh (SBK1): 11%
- %Inh (SGK2): 0%
- %Inh (SGK3): 15%
- %Inh (SGK): 2%
- %Inh (SIK2): 7%
- %Inh (SIK): 0%
- %Inh (SLK): 13%
- %Inh (SNARK): 18%
- %Inh (SNRK): 0%
- %Inh (SRC): 1%

SMILES: FC(F)(F)c1ccc(-c2nn3ncccc3c2-c2ccnc(Nc3cccc(C(F)(F)F)c3)n2)cc1 [GW828205]
- %Inh (SBK1): 0%
- %Inh (SGK2): 0%
- %Inh (SGK3): 18%
- %Inh (SGK): 0%
- %Inh (SIK2): 0%
- %Inh (SIK): 47%
- %Inh (SLK): 21%
- %Inh (SNARK): 0%
- %Inh (SNRK): 0%
- %Inh (SRC): 0%

SMILES: O=C(CCO)NCCn1ccc2ncnc(Nc3ccc(Oc4cccc(C(F)(F)F)c4)c(Cl)c3)c21
- %Inh (SBK1): 0%
- %Inh (SGK2): 0%
- %Inh (SGK3): 0%
- %Inh (SGK): 0%
- %Inh (SIK2): 16%
- %Inh (SIK): 10%
- %Inh (SLK): 37%
- %Inh (SNARK): 0%
- %Inh (SNRK): 0%
- %Inh (SRC): 0%

SMILES: O=c1cc(N2CCOCC2)nc2n(Cc3cccc(Cl)c3)ccn12 [GSK2296823]
- %Inh (SBK1): 32%
- %Inh (SGK2): 0%
- %Inh (SGK3): 13%
- %Inh (SGK): 0%
- %Inh (SIK2): 9%
- %Inh (SIK): 0%
- %Inh (SLK): 0%
- %Inh (SNARK): 0%
- %Inh (SNRK): 5%
- %Inh (SRC): 2%

SMILES: CS(=O)(=O)CCNCc1nc(-c2ccc3ncnc(Nc4ccc(OCc5cccc(F)c5)c(Cl)c4)c3c2)cs1.Cl [GW583340]
- %Inh (SBK1): 0%
- %Inh (SGK2): 0%
- %Inh (SGK3): 0%
- %Inh (SGK): 0%
- %Inh (SIK2): 0%
- %Inh (SIK): 0%
- %Inh (SLK): 20%
- %Inh (SNARK): 0%
- %Inh (SNRK): 0%
- %Inh (SRC): 0%

SMILES: N#Cc1ccc(Oc2ccc(Nc3ncnc4cc[nH]c34)cc2Cl)cc1
- %Inh (SBK1): 27%
- %Inh (SGK2): 34%
- %Inh (SGK3): 28%
- %Inh (SGK): 31%
- %Inh (SIK2): 37%
- %Inh (SIK): 0%
- %Inh (SLK): 7%
- %Inh (SNARK): 24%
- %Inh (SNRK): 38%
- %Inh (SRC): 3%

SMILES: CN1CCC(n2cnc(-c3ccc(F)cc3)c2-c2ccnc(NC3CCNCC3)n2)CC1 [SB-229482]
- %Inh (SBK1): 0%
- %Inh (SGK2): 87%
- %Inh (SGK3): 0%
- %Inh (SGK): 0%
- %Inh (SIK2): 0%
- %Inh (SIK): 12%
- %Inh (SLK): 0%
- %Inh (SNARK): 0%
- %Inh (SNRK): 1%
- %Inh (SRC): 0%

SMILES: CCn1c(-c2ccncc2)nc2cnccc21 [SB-735216]
- %Inh (SBK1): 20%
- %Inh (SGK2): 19%
- %Inh (SGK3): 28%
- %Inh (SGK): 5%
- %Inh (SIK2): 0%
- %Inh (SIK): 19%
- %Inh (SLK): 8%
- %Inh (SNARK): 21%
- %Inh (SNRK): 17%
- %Inh (SRC): 0%
